Fold change data for 109 molecules are collected here from PubChem BioAssay AID1259312 (Keith Lab, Institute of Cancer Science, University of …, 2017).

The structures appear in SMILES notation. The whole screen tested about 4,500 compounds, of which about 200 (4.4%) were called active. Shown is part of a subset that was picked to be rich in actives. Unmarked numbers belong to inactive results.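 The calls were made as follows: active = cell survival measured by absorbance rises more than 2.5-fold over infected cells without compound; inactive = the rest.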

The nature of this experiment: survival after telomere uncapping, modulators, primary screen, cell-based (AID 1259312).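 Also: virus expresses mutant telomerase RNA that uncaps telomeres and kills cells; compound added 2 days after infection so exposure lasts 3 days.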 The settings on record: HCT116 + Ad-hTR-mut, MTT, 5 d; at 10 µM, hits give high values.
Turning to `CCC(C)C(NC(C)=O)C(=O)O` (centres undefined), the fold change is 1.28.
Then `Oc1ccc2ccccc2c1Sc1c(O)ccc2ccccc12`, with -2.97.
Then `O=C1NC(=O)/C(=C/c2cc(Br)ccc2OCc2ccc(F)cc2)N1`, with -1.15; and `CC1CCCN(c2nc3ccccn3c(=O)c2C=O)C1` (centres undefined), with -1.15; and `N#Cc1c(C(F)(F)F)cc(-c2ccccc2)[nH]c1=S`, with -1.58.
In the case of `CCOc1ccc2c(c1)-c1c(ssc1=S)C(C)(C)N2`, the fold change is 5.41 (active).
As for `COc1ccc(C2C3CCC=C3C(C#N)=C(N)C2(C#N)C#N)c(OC)c1` (centres undefined), the figure is 1.26; as for `COc1cc(C2C(C#N)=C(N)Nc3oc(C)nc32)cc(OC)c1OC` (centres undefined), 2.2.
Then `O=C(O)C1OC(O)C(O)C(O)C1O` (centres undefined), with -2.05; and `COc1ccc(OC)c(N=Cc2cc(Cl)cc(Cl)c2O)c1`, with “inactive”; and `CCCCCCCN=C(C)c1c(C(F)(F)F)[nH]n(-c2nc3ccccc3s2)c1=O`, with “active”.
As for `O=c1c(C=NCc2cccs2)c(C(F)(F)F)[nH]n1-c1nc2ccccc2s1`, the entry is “inactive”; as for `S=c1[nH]nc(-c2ccccc2)n1C1CCCCC1`, 1.07.
As for `O=C1Nc2ccccc2/C1=N\N1C(=O)C2C=CC=CC2C1=O` (centres undefined), the fold change entry is “inactive”.
As for `COc1ccc(OC)c(N=Cc2cc(Br)ccc2O)c1`, the entry is “active”; as for `Nc1ccc(Cn2ccnc2)cc1`, -1.06; as for `CCCN=C(CC)c1c(C(F)(F)F)[nH]n(-c2nc3ccccc3s2)c1=O`, “inactive”.
Then `Oc1c(Br)cc(Br)cc1C=Nc1ccc(Cl)cc1Cl`, with “active”.
Regarding `CC(=O)N1CCCc2cc(S(=O)(=O)NC(C)(C)C)ccc21`, the fold change is -1.21.
Then `CCCCCCCCCCCCCCCC(=O)O`, with 1.25; and `O=S(=O)(c1ccccc1)N1CCN(C(c2ccccc2)c2ccccc2)CC1`, with 3.51 (active); and `CC(C)CC(=O)NC1CCCCCC1`, with -1.5.
As for `Fc1ccc(CSc2nnc(SCc3ccccc3F)s2)cc1`, the figure is -1.07; as for `CC(=O)Nc1sc2c(c1C#N)CCCC2`, 1.19; as for `CN1CCN(Cc2cc(Cl)c3cccnc3c2O)CC1`, 3.37 (active).
Then `O=[N+]([O-])c1ccccc1-n1ccnc1`, with -1.71; and `O=[N+]([O-])c1cc(Cl)ccc1N1CCOCC1`, with -1.07; and `COC(=O)c1nonc1N`, with -1.05.
In the case of `Clc1ccc(CSc2nnc(-c3cccc(Br)c3)o2)c(Cl)c1`, the fold change was 2.77 (active).
Then `N#CC1=C(N)OC2=C(C(=O)CCC2)C1c1ccc(Br)s1` (centres undefined), with -1.06; and `CSc1nc(-c2ccc([N+](=O)[O-])cc2)nn1C`, with -3.83.
As for `CCN(C(=O)c1cccs1)C1CCCCC1`, the figure is -1.05; as for `FC(c1nc2ccccc2[nH]1)C(F)(F)F` (centres undefined), 2.19.
As for `O=c1cc(-c2cccc(O)c2)oc2cc(O)ccc12`, the figure is -1.53; as for `CC12C=CC(=O)C=C1CCC1C3CC(O)C(O)(C(=O)CO)C3(C)CC(O)C12F` (centres undefined), 1.13; as for `COC(=O)CCC(C)C1CCC2C3C(C[C@H](O)C12C)C1(C)CC[C@@H](O)CC1C[C@H]3O` (some centres undefined), 4.26 (active).
Regarding `Cc1cccc(-c2cc(=O)c3cc(Br)ccc3o2)c1`, the fold change was 1.11.
Then `O=C(Cc1cccs1)NC1CCCCCC1`, with -2.19.
Then `S=c1[nH]nc(COc2cccc3ccccc23)n1-c1ccccc1`, with 3 (active); and `NC(=O)CSc1nnc(SCC(N)=O)s1`, with -3.2; and `O=C(NCCOC(=O)Nc1ccc(Cl)c(Cl)c1)Nc1ccc(Cl)c(Cl)c1`, with -1.04.
Then `COc1ccnc2cc(Cl)ccc12`, with 1.06; and `CCOC1(C)OC2CCC(CC)OC2O1` (centres undefined), with 1.54; and `Oc1c(Br)cc(Br)cc1C=Nc1cc(Cl)ccc1Cl`, with “inactive”.
In the case of `c1ccc2c(c1)[nH]c1nc3nnnn3nc12`, the fold change result was “active”.
As for `COc1ccc(S(=O)(=O)N2CCCc3ccccc32)cc1`, the figure is -1.9.
Then `Oc1ccc(Br)cc1/C=N/c1nccs1`, with “inactive”; and `O=S(=O)(c1ccc2c(c1)OCCO2)N1CCCCC1`, with -1.44.
As for `O=S(=O)(Oc1ccc(N=Cc2cccs2)cc1)c1ccc(Cl)cc1`, the figure is 2.24.
In the case of `S=c1[nH]nc(CCc2ccccc2)n1Cc1ccccc1`, the fold change was 1.25.
As for `c1ccc(-c2noc(CSc3nnnn3-c3ccccc3)n2)cc1`, the figure is -1.1.
As for `CCOC(=O)C1=C(C(=O)OCC)SC(=C2C(=S)C(C)(C)N(C)c3ccc(C)cc32)S1`, the figure is -1; as for `CCCCc1ccc(-c2c(C#N)c(N)nc3c2CCCCCC3)s1`, -4.8; as for `Cc1cc(C)n2[nH]c(=O)c([N+](=O)[O-])c2n1`, 1.66.
Consider `O=c1[nH]c(/C=C/c2ccc(Br)cc2)nc(O)c1[N+](=O)[O-]`, for which the fold change was 2.47.
Then `Cc1cc(NS(=O)(=O)c2ccc(N)cc2)no1`, with -1.35; and `Nc1ccc(N2CCOCC2)c(Br)c1`, with -1.07.
Then `O=[N+]([O-])c1ccccc1NC1CCCCC1`, with 1.67; and `CN1CCN(c2nc3ccccc3nc2N2CCN(C)CC2)CC1`, with 2.65 (active).
As for `CC(C)(C)[Si](C)(C)N1C(=O)C[C@H]1C(=O)O`, the figure is 1.19; as for `COC(=O)C1=C(N)C(C(=O)OC)=c2s/c(=C/c3cccnc3)c(=O)n2C1c1cccnc1` (centres undefined), 1.8; as for `CN1C(=O)c2ccc([N+](=O)[O-])cc2C1=O`, 1.34.
As for `CN1CCC2(CC1)C(C#N)=C(O)NC1=C2C(=O)CC(C)(C)C1`, the fold change is -1.33.
Then `CC(=O)OC[C@H]1O[C@@H](n2cc(C)c(=O)[nH]c2=O)C[C@@H]1OC(C)=O`, with -1.48; and `C=CCn1c(-c2ccc(OC)cc2)n[nH]c1=S`, with -2.14.
Then `O=S(=O)(NCc1ccc2c(c1)OCO2)c1ccc2oc3ccccc3c2c1`, with 1.03.
As for `N=C1SCC(=O)N1c1nccs1`, the figure is 1.78; as for `COCCNS(=O)(=O)c1cc(Cl)ccc1Cl`, 2.95 (active); as for `Oc1ccc2ccccc2c1N=Nc1ccccc1`, “inactive”.
For the molecule `CC1(C)CC2CC(C)(CN2S(=O)(=O)c2ccc(N)cc2)C1` (centres undefined), the fold change is -1.15.
As for `Nc1nnc(SCc2ccc(Cl)cc2Cl)s1`, the figure is 1.92; as for `COc1ccc(NC(=O)Nc2cccc(Cl)c2)cc1`, 1.1; as for `CC1=C/C(=C(\c2cc(C)c(O)cc2C)c2ccccc2S(=O)(=O)O)C(C)=CC1=O`, “inactive”.
Then `O=S(=O)(O)c1ccc(-c2nnc(-c3ccccn3)nc2-c2ccc(S(=O)(=O)O)o2)o1`, with -1.16; and `CC1NC(=O)N(C(C)(C)C)C(=O)C1Cl` (centres undefined), with 3.94 (active); and `O=c1[nH]c(=O)n([C@@H]2O[C@H](CO)[C@@H](O)[C@H]2O)cc1Br`, with -3.23.
Then `Cc1cc(C)c2oc(-c3cc(N)ccc3Cl)nc2c1`, with 1.24; and `O=[N+]([O-])c1c(Sc2nnnn2C2CCCCC2)ncnc1Sc1nnnn1C1CCCCC1`, with 1.21.
Take `COc1cc2c(cc1OC)CC1(C2)c2ccccc2CN1C`: the fold change is -1.34.
Consider `O=C1CCCN1c1ccc(NS(=O)(=O)N2CCCCC2)cc1`, for which the fold change is -1.3.
Then `Cc1c(Br)c([N+](=O)[O-])nn1CC(=O)O`, with 1.12; and `Nc1nnc(SCC(=O)N2CCCC2)s1`, with 1.32; and `O=C(O)C1CCCN1S(=O)(=O)c1cc(Cl)ccc1Cl` (centres undefined), with -1.09.
Then `O=[N+]([O-])c1ccc(Nc2ccc3c(c2)OCCO3)nc1`, with -1.85; and `CC1(C)Nc2ccccc2-c2c1ssc2=S`, with 4.78 (active).
As for `CSc1ccc(C2C(C#N)=C(N)Oc3n[nH]c(C(C)(C)C)c32)cc1` (centres undefined), the figure is -1.76; as for `Cc1ccc(-c2nc(Cn3c(-c4cscn4)nc4ccccc43)cs2)cc1`, -1.62.
In the case of `Cc1cc(Cl)c2ccccc2n1`, the fold change is -1.67.
Then `O=[N+]([O-])c1ccc(O)c(N=Cc2cc(Br)cc([N+](=O)[O-])c2O)c1`, with “inactive”; and `N#Cc1c(N)nc2c(c1-c1cccc(Br)c1)CCCCCC2`, with -1.03; and `ON=C1C2CC3CC(C2)CC1C3`, with -1.41.
As for `CN(Cc1cc(Br)cc(Br)c1N)C1CCCCC1`, the figure is -1.39.
Then `COc1ccc(N=Nc2c(N)n[nH]c2N)cc1`, with “active”; and `c1ccc(-c2nc(SCc3ccon3)[nH]c2-c2ccccc2)cc1`, with -1.7.
With `COc1ccc(C2C3CCC=C3C(C#N)=C(N)C2(C#N)C#N)cc1` (centres undefined), the fold change is -1.15.
As for `O=S(=O)(c1ccccc1)N1CCN(c2ccccc2)CC1`, the figure is -1.03.
Then `Cc1ccc(N=Nc2ccccc2)c(N)n1`, with 3.19 (active); and `O=S(=O)(NCC1CCCO1)c1ccc(Br)cc1` (centres undefined), with 3.1 (active); and `CN1CCN(S(=O)(=O)c2ccc(Br)cc2)CC1`, with 3.8 (active).
As for `O=[N+]([O-])c1cc(Cl)c2cccnc2c1O`, the figure is 2; as for `O=C1Oc2ccccc2C2Oc3c(c(=O)oc4ccccc34)C3(C(=O)Nc4ccccc43)C12` (centres undefined), -1.57; as for `CC(N)c1nc(-c2cccnc2)no1` (centres undefined), -2.47.
On to `c1ccc2c(c1)c1ccccc1c1nc3c4ccccc4c4ccccc4c3nc21`, for which the fold change was 4.67 (active).
As for `CCCCn1c(COc2ccc(Cl)cc2)n[nH]c1=S`, the figure is -1.76.
Then `NCC1NCCc2ccccc21` (centres undefined), with -1.4; and `c1ccc(-c2nc(-c3cccnc3)[nH]c2-c2ccccc2)cc1`, with 1.14.
Then `CNC(=S)Nc1ccccc1`, with -1.89; and `Oc1ccc2ccccc2c1/C=N/c1nccs1`, with “active”.
Regarding `CCCCNC(=O)Cn1cc([N+](=O)[O-])cn1`, the fold change is -2.9.
